In PubChem BioAssay (NCI):
About 83,000 compounds went through this panel and 20% of them were active in at least one assay; those are over-represented in the sample as a whole.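 Interpretation: 100, growth as untreated; towards 0, rising growth inhibition; 0, no net growth; 0 to -100, cell death. Compounds scoring below 10 were considered active.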 The source made the active and inactive calls.

These compounds were tested on K-562 leukemia (assay: NCI-60 one-dose screen, 48 h (100 = growth as untreated, 0 = no growth, -100 = all killed)). Details: 10 µM unless noted.

Structure (SMILES)	growth
C#Cc1nc(C2=C(C)C(=O)/C(=N/OC(C)=O)C2)cs1	84% (inactive)
CSCCC(C(=O)O)N1C(=O)/C(=C/c2ccc(O)c(O)c2)SC1=S (centres undefined)	109% (inactive)
CC(=NNc1ncnc2ccccc12)c1ccc(S(C)(=O)=O)cc1	96.9% (inactive)
Nc1c(C(=O)c2ccc(Br)cc2)oc2nc(-c3cnccn3)cc(-c3cccs3)c12	92.7% (inactive)
COc1cc(-c2nc3ccc(-c4nnc(SCC(=O)Nc5ccc(C(C)=O)cc5)o4)cc3[nH]2)cc(OC)c1OC	108% (inactive)
N#Cc1nc(-c2ccccc2)oc1S(N)(=O)=O	21.5% (inactive)
O=C(CN1C(=O)/C(=C/c2ccccc2)SC1=S)N1CCOCC1	77.4% (inactive)
Nc1ncc(-c2ccc3ncnc(N4CCc5cc(F)c(Cl)cc54)c3c2)cc1CO	7.76% (active)
Cc1ccc(C(=O)Nc2cccc(C(F)(F)F)c2)cc1Nc1nc(-c2cnccn2)nc2c1cnn2C	3.86% (active)
Clc1ccc2c(NCCCn3ccnc3)c3oc4ccc(Cl)cc4c3nc2c1	66.2% (inactive)
CN(C)CCCNc1c2ccc(Cl)cc2nc2c1oc1ccc(Cl)cc12	-6.56% (active)
O=C(N/N=C/c1ccc[nH]1)c1[nH]c2ccc(Br)cc2c1-c1ccccc1	3.06% (active)
C#Cc1nc(C2=C(C)/C(=N/OCc3ccccc3)CC2)cs1	75.5% (inactive)
N#Cc1ccc(C(=O)CSc2nc(Nc3ccc(S(N)(=O)=O)cc3)c3ccccc3n2)cc1	105% (inactive)
C=CCn1c(SCC(=O)c2ccccc2)nnc1-c1c[nH]c2ccccc12	92.6% (inactive)
Cc1cc(=O)oc2cc(OCCCOc3ccc(/C=C/C(=O)Nc4ccc(Cl)cc4)cc3)ccc12	69.1% (inactive)
O=C(c1ccc(Cl)cc1)C1[C@H](c2ccc(Cl)cc2)[C@@H](c2ccccc2)NC12C(=O)Nc1ccc(Br)cc12 (some centres undefined)	17% (inactive)
C[C@@H](Nc1c(C#N)cnc2ccc(-c3cnc(N)nc3)cc12)c1ccccc1	16.2% (inactive)
CCN1C(=S)N(CC)C2C1NN=C1SC(c3ccccc3)=CC(=O)N12 (centres undefined)	57.1% (inactive)
CC(C)(O)c1cncc(-c2ccc3ncnc(N4CCc5cc(F)c(Cl)cc54)c3c2)c1	33.6% (inactive)
CC(C)(C)Nc1nc2c(OCCc3ccccc3)cccn2c1-c1ccccc1Cl	0.922% (active)
COc1ccc(/C=N/NC(=O)c2[nH]c3ccc(Br)cc3c2-c2ccccc2)s1	10.8% (inactive)
OC1CCN(CCCOc2c3ccccc3nc3c2oc2ccc(Cl)cc23)CC1	3.22% (active)
Cc1sc2c(c1C)c(=O)nc1c(-c3nc(-c4ccc(F)cc4)no3)n[nH]n12	103% (inactive)
CC(C)(C)Nc1nc2c(OCCc3ccccc3)cccn2c1-c1cccc(F)c1	1.65% (active)

The compounds below were run on MALME-3M melanoma in the same assay as above. Details: 10 µM unless noted.

Structure (SMILES)	growth
CCOC(=O)c1c(Nc2ccccc2)nn2c(N)c(C#N)c(-c3ccccc3)nc12	96% (inactive)
COC(=O)c1ccc(NC(=S)N2CCc3ccc([N+](=O)[O-])cc3C2)cc1O	95.4% (inactive)
CCCC(=O)NC(c1cccc(N(C)C)c1)c1cc(C)c2cccnc2c1O (centres undefined)	79.8% (inactive)
COc1cc(/C=C/C(=O)c2cc(OC)c(OC)c(OC)c2)ccc1Oc1nc(NCCO)nc(N2CCOCC2)n1	29% (inactive)
CS(=O)(=O)c1ccc(-n2cc(/C=C/C(=O)c3ccc(NC(=O)CO[N+](=O)[O-])cc3)c(-c3ccc(Cl)cc3)n2)cc1	100% (inactive)
Cc1cc2nc3c4cc(Cl)ccc4n(CC(=O)NCCN(C)C)c3nc2cc1C	-66.9% (active)
Cc1cc2nc3c4cc(Cl)ccc4n(CC(=S)NCCN(C)C)c3nc2cc1C	-49.2% (active)
NS(=O)(=O)c1ccc(Nc2nc(SCC(=O)c3ccc(Cl)cc3)nc3ccccc23)cc1	92.8% (inactive)
Clc1ccc2oc3c(NCCCN4CCOCC4)c4ccccc4nc3c2c1	24.1% (inactive)
Cc1ccc(/C=C/c2nn3c(-c4ccco4)nnc3s2)cc1C	104% (inactive)
N=C1CC(=O)NN1C(=O)CSc1nc2sc3c(c2c(=O)n1-c1ccc(Cl)cc1)CCCC3	90.5% (inactive)
O=C(NNc1nc2cc(F)ccc2n2c(CN3CC4(COC4)C3)ccc12)c1cnccn1	19.5% (inactive)
COc1cc2nc(-c3ccc(C)cc3)cc(OCCCNCC3CCCO3)c2cc1OC (centres undefined)	50% (inactive)
CS(=O)(=O)c1ccc(-c2nc3ccccn3c2C=Nc2ccc(Cl)cc2)cc1	93.6% (inactive)
C#Cc1nc(C2=C(C)C(=O)/C(=N/OC(C)=O)C2)cs1	86.1% (inactive)
CSCCC(C(=O)O)N1C(=O)/C(=C/c2ccc(O)c(O)c2)SC1=S (centres undefined)	101% (inactive)
CC(=NNc1ncnc2ccccc12)c1ccc(S(C)(=O)=O)cc1	98.3% (inactive)
Nc1c(C(=O)c2ccc(Br)cc2)oc2nc(-c3cnccn3)cc(-c3cccs3)c12	102% (inactive)
COc1cc(-c2nc3ccc(-c4nnc(SCC(=O)Nc5ccc(C(C)=O)cc5)o4)cc3[nH]2)cc(OC)c1OC	97.7% (inactive)
N#Cc1nc(-c2ccccc2)oc1S(N)(=O)=O	64.9% (inactive)

Structure (SMILES)	growth
O=C(CN1C(=O)/C(=C/c2ccccc2)SC1=S)N1CCOCC1	83.6% (inactive)
Nc1ncc(-c2ccc3ncnc(N4CCc5cc(F)c(Cl)cc54)c3c2)cc1CO	-25.8% (active)
Cc1ccc(C(=O)Nc2cccc(C(F)(F)F)c2)cc1Nc1nc(-c2cnccn2)nc2c1cnn2C	-15.3% (active)
Clc1ccc2c(NCCCn3ccnc3)c3oc4ccc(Cl)cc4c3nc2c1	96.5% (inactive)
CN(C)CCCNc1c2ccc(Cl)cc2nc2c1oc1ccc(Cl)cc12	49.4% (inactive)
O=C(N/N=C/c1ccc[nH]1)c1[nH]c2ccc(Br)cc2c1-c1ccccc1	45.1% (inactive)
C#Cc1nc(C2=C(C)/C(=N/OCc3ccccc3)CC2)cs1	-44% (active)
N#Cc1ccc(C(=O)CSc2nc(Nc3ccc(S(N)(=O)=O)cc3)c3ccccc3n2)cc1	106% (inactive)
C=CCn1c(SCC(=O)c2ccccc2)nnc1-c1c[nH]c2ccccc12	86.6% (inactive)
Cc1cc(=O)oc2cc(OCCCOc3ccc(/C=C/C(=O)Nc4ccc(Cl)cc4)cc3)ccc12	56.6% (inactive)
O=C(c1ccc(Cl)cc1)C1[C@H](c2ccc(Cl)cc2)[C@@H](c2ccccc2)NC12C(=O)Nc1ccc(Br)cc12 (some centres undefined)	62.7% (inactive)
C[C@@H](Nc1c(C#N)cnc2ccc(-c3cnc(N)nc3)cc12)c1ccccc1	8.07% (active)
CCN1C(=S)N(CC)C2C1NN=C1SC(c3ccccc3)=CC(=O)N12 (centres undefined)	105% (inactive)
CC(C)(O)c1cncc(-c2ccc3ncnc(N4CCc5cc(F)c(Cl)cc54)c3c2)c1	16.1% (inactive)
CC(C)(C)Nc1nc2c(OCCc3ccccc3)cccn2c1-c1ccccc1Cl	-32% (active)
COc1ccc(/C=N/NC(=O)c2[nH]c3ccc(Br)cc3c2-c2ccccc2)s1	55.5% (inactive)
OC1CCN(CCCOc2c3ccccc3nc3c2oc2ccc(Cl)cc23)CC1	1.25% (active)
Cc1sc2c(c1C)c(=O)nc1c(-c3nc(-c4ccc(F)cc4)no3)n[nH]n12	96.6% (inactive)
CC(C)(C)Nc1nc2c(OCCc3ccccc3)cccn2c1-c1cccc(F)c1	-10.8% (active)
